Consider 20 molecules from PubChem BioAssay (NCATS).

Experiment [1] can be described thus: P-glycoprotein substrates identified in KB-3-1 adenocarcinoma cell line, qHTS therapeutic library screen (AID 1346986). Further: nearly all actives have a fitted effect of over 60% in size. Summed up: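 Using luminescence to quantify ATP, parental and P-gp-overexpressing KB cells were compared after 72 h compound titration. KB-8-5-11 was also run with the P-gp inhibitor tariquidar.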
A general note: In qHTS, concentration-response curves come from the screen itself.

Experiment [2] can be described thus: P-glycoprotein substrates identified in KB-8-5-11 adenocarcinoma cell line, qHTS therapeutic library screen (AID 1346987). Further: nearly all actives have a fitted effect of over 65% in size. Summed up:
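Human cervical adenocarcinoma KB-8-5-11 cells, selected in colchicine to over-express P-gp and assayed without it, were exposed for 72 h to titrated compounds. An ATP-based luminescent viability signal gave AC50.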

Experiment [3] in a line: Confirmatory screen GU Rhodamine qHTS for Zika virus inhibitors qHTS (AID 1347157). Further: potency means the concentration at half of the fitted maximal effect; nearly all actives have a fitted effect of over 70% in size. Summed up: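 Percent inhibition derives from the 15-min fluorescence change (ex 480, em 540 nm), normalized to no-enzyme and no-inhibitor wells. Reactions contained 25 nM NS2B-NS3 complex and 1.5 microM substrate in 10 mM Tris-HCl pH 8.0.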
Experiment [4] in a line: ZIKV-mCherry secondary qHTS for Zika virus inhibitors (AID 1347158). Further: top concentration of the series differs between compounds. In a few lines: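 This orthogonal imaging screen measured ZIKV-mCherry infection of Vero cells exposed to compound, MOI 1, 48-72 h. Percent infection came from segmented nuclei scored mCherry-positive above 3 SD of negative controls.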
The subject of experiment [5] is Zika virus NS2B-NS3 protease (unlinked complex). Nature of the experiment: Primary screen GU Rhodamine qHTS for Zika virus inhibitors: Unlinked NS2B-NS3 protease assay (AID 1347159). Further: nearly all actives have a fitted effect of over 60% in size. Further: potency means the concentration at half of the fitted maximal effect. Summed up: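 Unlinked NS2B/NS3, 25 nM; Rhod110 peptide, 1.5 microM; compounds, up to 114 microM. Reaction run 15 min at RT in 10 mM Tris-HCl pH 8.0, 0.01% Tween 20; kinetic fluorescence change fitted with a 4-parameter Hill model.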

Experiment [6] has as its system Zika virus NS2B-NS3 protease (linked construct). Briefly: Primary screen NINDS Rhodamine qHTS for Zika virus inhibitors (AID 1347160). Further: nearly all actives have a fitted effect of over 55% in size. Further: potency means the concentration at half of the fitted maximal effect. Summed up:
(§1)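 Single-chain NS2B-NS3 protease, 25 nM, pH 8.0; compounds preincubated 15 min. Activity: Rhodamine110 release from 1.5 microM substrate over 15 min, room temperature, data fitted to 4-parameter Hill.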

A short description of experiment [7]: Confirmatory screen NINDS Rhodamine qHTS for Zika virus inhibitors (AID 1347161). Further: potency means the concentration at half of the fitted maximal effect; nearly all actives have a fitted effect of over 60% in size. Summed up:
as §1

Experiment [8] has as its system Zika virus NS2B-NS3 protease (linked). Nature of the experiment: 384 well plate NINDS AMC confirmatory qHTS for Zika virus inhibitors (AID 1347163). Further: potency means the concentration at half of the fitted maximal effect; nearly all actives have a fitted effect of over 50% in size. Summed up: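 Enzyme (5, 30 or 60 nM final) first met test compounds for ~15 min. The AMC-tagged peptide Ac-VKTGKR-AMC followed at 30 microM. Fluorescence was then recorded at 25 min and scaled against no-enzyme and no-inhibitor wells.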

Experiment [9] in a line: Vero cells viability qHTS for Zika virus inhibitors (AID 1347167). In a few lines:
(§2)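 To flag cytotoxic protease inhibitors, viability is measured by ATP-dependent luminescence (CellTiter Glo) after cells attached overnight receive compound for 24 to 48 hours in DMEM with 4% FBS.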

Experiment [10] in a line: HepG2 cells viability qHTS for Zika virus inhibitors (AID 1347168). In a few lines: as §2
Experiment [11] has as its system Zika virus NS2B-NS3 protease. Briefly: Primary screen GU AMC qHTS for Zika virus inhibitors (AID 1347154). Further: nearly all actives have a fitted effect of over 70% in size. In a few lines:
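Unlinked Zika NS2B hydrophilic domain/NS3 protease domain noncovalent complex (25 nM final) in 10 mM Tris-HCl pH 8.0, 0.01% Tween 20, with AMC peptide substrate. Fluorescence (ex 340, em 450 nm) change over 15 min, room temperature; percent inhibition fitted to 4-parameter Hill equation.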

Experiment [12] has as its system Zika virus NS2B-NS3 protease (unlinked complex). Briefly: Confirmatory screen GU AMC qHTS for Zika virus inhibitors (AID 1347153). Further: nearly all actives have a fitted effect of over 70% in size. Further: potency means the concentration at half of the fitted maximal effect. In a few lines:
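Unlinked enzyme 25 nM, Tris pH 8.0/0.01% Tween 20; cpd 15 min RT, dark; + AMC substrate 10 µM (Km 18.3 µM); 340/450 nm read at t0 and 15 min; % inhibition → 4-param fit.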

Experiment [13] has as its system Zika virus NS2B-NS3 protease (linked construct). Nature of the experiment: Confirmatory screen NINDS AMC qHTS for Zika virus inhibitors (AID 1347152). Further: potency means the concentration at half of the fitted maximal effect; nearly all actives have a fitted effect of over 70% in size. Summed up:
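IC50s from 4-parameter Hill fits of percent inhibition, based on AMC fluorescence gain (340/450 nm) over 15 min with 10 microM Bz-Nle-KRR-AMC. Enzyme: 1 nM linked NS2B-NS3 in Tris-HCl pH 8.0; 15-min compound preincubation.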

Inconclusive results are not listed. Unmarked numbers belong to inactive results. Calls of active or inactive are those of the source. The call rests on the fitted dose curve; in most records, active means well fitted curve in the direction sought with a large enough effect; inconclusive means small, poorly fitted or top-dose-only effect, or another doubt; inactive means no such curve, though single readings can be large; an effect the other way counts as inactive or inconclusive.

Regarding `C=C1[C@H]2CCC3[C@]4(C)CCC[C@@](C)(C(=O)O)C4CC[C@]3(C2)[C@H]1OC(C)=O` (some centres not stated), the Potency result in experiment [1] and in [2] was “inactive” in each case.

As to `C/C=C(/C)C(=O)OC1CC(C)(C)CC2C3=CCC4C5(C)CCC(OC6OC(C)C(OC7OC(C(=O)O)C(O)C(OC8OC(CO)C(O)C(O)C8OC8OC(CO)C(O)C(O)C8O)C7O)C(O)C6O)C(C)(C)C5CCC4(C)C3(C)C(OC(=O)/C=C/C=C/C=C/CCC)C(OC(C)=O)C12CO` (configuration not stated), the outcome in experiment [1] and in [2] was “inactive [at 9.29 µM]” each time.

As to `COc1cccc(OC)c1-c1cc(C(=O)N[C@@H](CC(C)C)C(=O)O)nn1-c1ccnc2cc(Cl)ccc12`, the Potency entry in experiment [1], in experiment [2] and in [4] was “inactive” in each case. The Potency in experiment [3] was 17.5 µM (active); in experiment [5], 22.4 µM (active); in experiment [6], 10 µM (active); in experiment [7], 12.4 µM (active); in experiment [8], 31.6 µM (active). Also, the molecule was classed as inactive in [9] and in experiment [10].

Consider `O=C(/C=C/c1ccc(O)c(O)c1)O[C@H]1[C@@H]2C=CO[C@@H](O[C@@H]3O[C@H](CO)[C@@H](O)[C@H](O)[C@H]3O)[C@@H]2[C@@]2(CO)O[C@@H]12`, for which the Potency result in experiment [1] and in experiment [2] was “inactive” throughout.

Consider `C[C@@H]1O[C@@H](O[C@H]2[C@H](O[C@H]3[C@H](O[C@H]4CC[C@@]5(C)C(CC[C@]6(C)C5CC=C5[C@@H]7CC(C)(C)CC(=O)[C@]7(C)CC[C@]56C)[C@@]4(C)CO)O[C@H](C(=O)O)[C@@H](O)[C@@H]3O)O[C@H](CO)[C@H](O)[C@@H]2O)[C@H](O)[C@H](O)[C@H]1O` (some centres not stated), for which the outcome in experiment [1] and in experiment [2] was “inactive [at 9.29 µM]” throughout.

As to `O=S(=O)(O)c1ccc(Nc2ncnc3c2ncn3[C@@H]2O[C@H](CO)[C@@H](O)[C@H]2O)cc1`, the Potency result in [1], in experiment [2], in [5] and in experiment [6] was “inactive” each time. Also, the outcome in experiment [11] was inactive.

With `CC(=O)NC(C(=O)OC1CCC(C)(C)C2CC=C3C(=O)OCC3C12C)C(C)C` (configuration not stated), the Potency result in [1] and in experiment [2] was “inactive” in each case.

On to `COc1cc(C(=O)OCC2=CCC3C(C(=O)O)=COC(O[C@@H]4O[C@H](CO)[C@@H](O)[C@H](O)[C@H]4O)C23)ccc1O` (some centres not stated), for which the Potency result in experiment [1] and in [2] was “inactive” throughout.

Take `CC1CC(=O)C2=C(O1)OC1(C)CCC3C(C)(C)C4OC4C(=O)C3(C)C1C2` (configuration not stated): the Potency result in experiment [1] and in experiment [2] was “inactive” throughout.

As for `CC(=O)OC/C(=C/C(=O)O)CC[C@@H]1C(CO)=CC[C@@H]2C(C)(C)CCC[C@@]12C`, the Potency result in experiment [1] and in experiment [2] was “inactive” each time.

For the molecule `Cc1ccccc1NC(=O)Nc1ccc(CN2C(=O)N([C@@H](CC(C)C)C(=O)N[C@@H](CC(=O)O)c3ccccc3)C(=O)C2(C)C)cc1`, the Potency result in [1], in experiment [2], in experiment [12] and in experiment [4] was “inactive” in each case. Besides, the Potency is 35 µM (active) in experiment [3]; 31.6 µM (active) in experiment [5]; 7.08 µM (active) in experiment [6]; 27.8 µM (active) in experiment [7]; 10 µM (active) in experiment [8]. Further, the outcome in experiment [9] and in [10] was inactive.

Turning to `C=C1CC[C@H]2[C@@](C)(CCC(OC3OC(CO)C(O)C(O)C3O)[C@@]2(C)CO)C1C(=O)CC1=CCOC1=O` (some centres not stated), the Potency result in [1] and in experiment [2] was “inactive” in each case.

Take `CCC(C)/C=C(C)/C=C/C1=CC2=C(Cl)C(=O)C(C)(OC(C)=O)C(=O)C2=CN1CCCCC(N)C(=O)O` (configuration not stated): the Potency result in [1] and in experiment [2] was “inactive” throughout.

With `C[C@@H](CC[C@@H]1[C@@]2(C)CCCC(C)(C)C2CC[C@@]1(C)O)CC(=O)O` (some centres not stated), the Potency result in experiment [1] and in experiment [2] was “inactive” throughout.

With `C/C(=C\CCC(C)CCO)C(=O)OC[C@H]1O[C@@H](O[C@@H]2OC=C(C(=O)O)[C@H]3CC[C@](C)(O)[C@@H]23)C(O)[C@@H](O)C1O` (some centres not stated), the Potency entry in experiment [1] and in experiment [2] was “inactive” in each case. Further, the Potency in experiment [13] was 13.6 µM (active); in experiment [3], 4.29 µM (active); in [5], 7.94 µM (active); in experiment [6] it was 5.62 µM (active); in experiment [7] it was 2.15 µM (active). In addition, the result in [9] and in experiment [10] was inactive.

For `CC(=O)OC1CC(=O)C2(C)C3CC4=C(OC(C)CC4=O)OC3(C)CCC2C1(C)C` (configuration not stated), the Potency entry in experiment [1] and in experiment [2] was “inactive” throughout.

As to `C[C@@H]1O[C@@H](O[C@H]2[C@H](O[C@H]3[C@H](O[C@H]4CC[C@@]5(C)C(CC[C@]6(C)C5CC=C5[C@@H]7CC(C)(C)C[C@@H](O)[C@]7(C)CC[C@]56C)C4(C)C)O[C@H](C(=O)O)[C@@H](O)[C@@H]3O)O[C@H](C(=O)O)[C@H](O)[C@@H]2O)[C@H](O)[C@H](O)[C@H]1O` (some centres not stated), the outcome in [1] and in [2] was “inactive [at 9.29 µM]” each time.

In the case of `CC1(C)CC=C(c2cnc3ccccc3c2)c2cc(C(=O)Nc3ccc(C(=O)O)cc3)ccc21`, the Potency entry in experiment [1] and in [2] was “inactive” each time. Further, the Potency in experiment [13] is 17.5 µM (active); in experiment [12] it was 15.6 µM (active); in experiment [3], 2.78 µM (active); in experiment [5], 1.78 µM (active); in [6], 3.16 µM (active); in experiment [7] it was 1.97 µM (active). Besides, the molecule was classed as inactive in experiment [9] and in experiment [10].

Consider `CC(C)CC(=O)NCCn1cc(C(=O)O)c(=O)cc1C(O)c1ccccc1` (configuration not stated), for which the Potency entry in [1] and in experiment [2] was “inactive” each time.

`CCc1nnc(NS(=O)(=O)c2ccc(NC(=S)NC(=O)/C=C/c3ccc(F)cc3)cc2)s1`: the Potency result in experiment [1] and in experiment [2] was “inactive” throughout. The Potency in experiment [13] is 19.7 µM (active); in experiment [3], 2.78 µM (active); in [5], 3.16 µM (active); in experiment [6] it was 3.16 µM (active); in [7], 2.78 µM (active). Also, the outcome in experiment [9] and in [10] was inactive.
